Rows were chosen to be rich in hits. Some 19% of all compounds tested hit in one or more screens of this group.
IL1B secr inh = blocks inflammasome-driven IL-1 beta release; THP-1 LPS/ATP IL-1B secretion, AlphaLISA, 16 h; hits give low values; activity change, % at 57.5 µM; 4.7% of 360,000 active; AID 743279; in the data active = activity change below about -50%; inconclusive = mostly about -30% to -49%
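Secreted IL-1B measured by AlphaLISA bead assay after 16 h compound exposure of THP-1 cells; compounds (final up to 57.5 uM) added 1 h before LPS (250 ng/mL) and ATP (1.25 mM) stimulation; lower signal means less secretion.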
TDP1 cell CPT = growth inhibition of DT40 Tdp1-/-;hTDP1 cells with camptothecin (screen for TDP1 inhibitors). AID 686979. Potency, µM (series often up to 46.2 µM), for the others: at the top dose activity change, negative = growth inhibition, most hits filed as inhibitors. chicken DT40 Tdp1-/-;hTDP1 cells + 20 nM CPT, ATP luminescence, 48 h. 12% of 420,000 active; note: potency is the fitted concentration of half-maximal effect; nearly all actives have a fitted effect of over 55% in size
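Cell growth measured by CellTiter-Glo luminescence after a minimum 48 h, 37 C compound exposure with 20 nM CPT in Tdp1-knockout DT40 cells stably expressing hTDP1, seeded 400/well; qHTS titration format.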
HT1080NT lethal = kills 2HG-producing HT-1080-NT fibrosarcoma cells | HT-1080-NT fibrosarcoma viability, CellTiter-Glo ATP luminescence, 48 h | 1.6% of 360,000 active | Potency, µM (titrated, usually from 46.1 µM), for inactives: top-dose activity, negative = less viability, actives largely listed as cytotoxic;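 note: NT is the 2HG producing partner of a matched IDH1 knockdown line; potency is the fitted concentration of half-maximal effect; 0% = DMSO-treated cells and -100% = media-only wells without cells; nearly all actives have a fitted effect of over 55% in size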
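Viability by CellTiter-Glo luminescence after 48 h compound exposure at 37C of HT-1080-NT cells (750/well, RPMI, 5% FBS). % activity scaled between DMSO wells and medium-only wells, then curve-fitted and categorized by curve class.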
HT1080 IDH1KD tx = kills HT-1080 cells with IDH1 knockdown; HT-1080 IDH1 knockdown viability, ATP luminescence, 48 h; Potency, µM (doses to about 46.1 µM), for inactives: at the top dose activity, negative = toxicity, most hits filed as cytotoxic; 2% of 360,000 active; AID 686971;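 note: potency is the fitted concentration of half-maximal effect; 0% = DMSO wells and -100% = cell-free medium wells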
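IDH1KD HT-1080 cells, 750/well, RPMI + 5% FBS; compound pinned after 2 h settling; 48 h, 37 °C; CellTiter-Glo luminescence; % activity normalised to DMSO and no-cell wells; curves fitted, classed by r2 and efficacy.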
DT40 TDP1 no CPT = qHTS for Inhibitors of human tyrosyl-DNA phosphodiesterase 1 (TDP1): qHTS in cells in absence of CPT. DT40 Tdp1-/- hTDP1 cells, no CPT, ATP luminescence, 48 h. Potency, µM (titrated, usually from 46.2 µM), for the others: at the highest dose activity change, negative = growth inhibition, most hits filed as inhibitors. 15% of 420,000 active; note: potency is the fitted concentration of half-maximal effect; nearly all actives have a fitted effect of over 55% in size
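Compound effects on proliferation are scored in DT40 Tdp1-/-;hTDP1 cells in the absence of CPT. ATP levels (CellTiter-Glo luminescence) are recorded after a ≥48 hr, 37 °C incubation.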
Active calls of the source: *; i = inactive; u = inconclusive; x = not tested or not shown; [ ] = remark or other dose. Unless noted, calls come from the whole dose curve; as a rule, active = well fitted curve in the direction sought with a large enough effect; inconclusive = small, poorly fitted or top-dose-only effect, or another doubt; inactive = no such curve, though single readings can be large; an effect the other way counts as inactive or inconclusive. Unless noted, % is set by controls: 0 for no effect and ±100 for the full control effect.

SMILES	IL1B secr inh	TDP1 cell CPT	HT1080NT lethal	HT1080 IDH1KD tx	DT40 TDP1 no CPT
O=C(NCc1ccccc1Cl)c1ccc2nc([C@H]3C[C@H](O)[C@@H](CO)O3)[nH]c2c1	15	-7%	18%	2%	-3%
O=C(Nc1nccs1)c1ccc(CSc2ccccc2)o1	13	-13%	-2%	-8%	-1%
C/C(=N\N1CCN(C2c3ccccc3-c3ccccc32)CC1)c1ccncc1	-3	16µM*	4%	-5%[9.24 µM]	16µM*
CC(C)(C)S(=O)N1Cc2cc(CO)ccc2[C@H]1CCO (some centres undefined)	45	-22%	9%	10%	u
O=C(CCc1nnc2ccc(NCc3ccccc3)nn12)NC1CCCC1	9	-9%	-3%	0%	0%
OC(CNc1ccccc1)COc1ccc(OCC(O)CNc2ccccc2)cc1 (centres undefined)	-51*	13µM*	21µM*	21µM*	8.2µM*
CN(C)c1ccc(SC#N)cc1	-99*	-4%	-1%	-14%	-23%
Fc1cc(F)cc(NC(=S)Nc2ccccc2N2CCOCC2)c1	-9	-15%	5%	-5%	26µM*
COc1ccc(-c2nc3sc(CCNC(=O)C(=O)Nc4c(C)cccc4C)c(C)n3n2)cc1	x	-6%	x	x	-13%
Cc1ccc(NC(=O)c2ccc(NS(=O)(=O)c3c(C)noc3C)cc2)cc1C	-18	-30%	0%	-6%	u
COc1ccc(NC2c3ccccc3C(=O)N2c2cccnc2)cc1 (centres undefined)	18	-24%	10%	6%	3%
COc1ccc2c(c1)C(=O)C(=O)N2CC1COc2ccccc2O1 (centres undefined)	-11	1µM*	u	-27%	0.58µM*
CCOC(=O)c1c(/N=C/C2=C(O)CC(C)(C)CC2=O)sc2c1CCCC2	x	-1%	19%	6%	-22%
Clc1ccc(C(c2nnnn2C2CCCC2)N2CCN(c3nc4ccccc4s3)CC2)cc1 (centres undefined)	-5	-6%	11%	3%	-21%
Cc1cc(-c2cc(C(=O)NCc3ccccc3)on2)nc(S(C)(=O)=O)n1	-103*	7.3µM*	u	u	5.8µM*
Cc1cc(C)cc(NC(=O)Cn2nnc(C(=O)Nc3cc(C)cc(C)c3)c2N)c1	x	-10%	x	x	u
CCOC(=O)c1cnc2c(OC)cccc2c1N1CCN(c2ccccc2OC)CC1	-97*	u	-26%	-15%	13µM*
CCn1cc(S(=O)(=O)c2ccc(C)cc2)c(=O)c2cc(OC)ccc21	15	-3%	-1%	3%	16%
O=C(Nc1ccc(O)cc1)c1ccccc1OCc1ccccc1	-71*	u	7%	12%	u
O=C(NCCN1C(=O)S/C(=C\c2ccc(F)cc2)C1=O)C1CCN(S(=O)(=O)c2cccs2)CC1	19	12µM*	4%	15%	10µM*
Cc1ccc(C(=O)c2sc(Nc3ccc(F)cc3)nc2N)c(C)c1	x	13µM*	x	x	15µM*
CCOC(=O)CSc1nc2c([nH]c3ccccc32)c(=O)n1-c1ccc(OC)cc1	x	-20%	x	x	u
Cc1cccc(N(CC(=O)NC2CC2)S(=O)(=O)c2ccc(Cl)cc2)c1	i	-18%	5%	4%	-1%
